# Reference: PubChem BioAssay (Tox21)
# Values joined by “and” are separate entries in the source; they are usually repeats but may differ in a detail not shown here. Equal entries are not always repeated. Records with an inconclusive call do not appear. Entries that show only a call come without a potency. More than one record can exist for a structure, and the calls need not agree. Active and inactive are the calls of the source. Unless noted, calls follow the shape of the dose curve; as a rule, active = well fitted curve in the direction sought with a large enough effect in the repeat runs; inconclusive = weak or mixed curves; inactive = no such curve, though single readings can be large; an effect the other way counts as inactive or inconclusive.
# Assays:
# [1] = qHTS assay to identify aromatase inhibitors - cell viability counter screen (AID 743084);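 also: cells stimulated with testosterone during compound exposure; nearly all actives have a fitted effect of over 55% in size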; also: potency is read from the fitted curve at half-maximal effect
# [2] = target: Aryl hydrocarbon receptor (Homo sapiens) (UniProt P35869); test: qHTS assay to identify small molecule that activate the aryl hydrocarbon receptor (AhR) signaling pathway (AID 743085); also: nearly all actives have a fitted effect of over 15% in size; also: potency is read from the fitted curve at half-maximal effect;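 as to activation: HG2L7.5c1 human HepG2 liver cells with stably integrated DRE-driven firefly reporter; series mostly up to about 70 µM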
# Chain of Aryl hydrocarbon receptor (Homo sapiens) (P35869 whole entry, looked up): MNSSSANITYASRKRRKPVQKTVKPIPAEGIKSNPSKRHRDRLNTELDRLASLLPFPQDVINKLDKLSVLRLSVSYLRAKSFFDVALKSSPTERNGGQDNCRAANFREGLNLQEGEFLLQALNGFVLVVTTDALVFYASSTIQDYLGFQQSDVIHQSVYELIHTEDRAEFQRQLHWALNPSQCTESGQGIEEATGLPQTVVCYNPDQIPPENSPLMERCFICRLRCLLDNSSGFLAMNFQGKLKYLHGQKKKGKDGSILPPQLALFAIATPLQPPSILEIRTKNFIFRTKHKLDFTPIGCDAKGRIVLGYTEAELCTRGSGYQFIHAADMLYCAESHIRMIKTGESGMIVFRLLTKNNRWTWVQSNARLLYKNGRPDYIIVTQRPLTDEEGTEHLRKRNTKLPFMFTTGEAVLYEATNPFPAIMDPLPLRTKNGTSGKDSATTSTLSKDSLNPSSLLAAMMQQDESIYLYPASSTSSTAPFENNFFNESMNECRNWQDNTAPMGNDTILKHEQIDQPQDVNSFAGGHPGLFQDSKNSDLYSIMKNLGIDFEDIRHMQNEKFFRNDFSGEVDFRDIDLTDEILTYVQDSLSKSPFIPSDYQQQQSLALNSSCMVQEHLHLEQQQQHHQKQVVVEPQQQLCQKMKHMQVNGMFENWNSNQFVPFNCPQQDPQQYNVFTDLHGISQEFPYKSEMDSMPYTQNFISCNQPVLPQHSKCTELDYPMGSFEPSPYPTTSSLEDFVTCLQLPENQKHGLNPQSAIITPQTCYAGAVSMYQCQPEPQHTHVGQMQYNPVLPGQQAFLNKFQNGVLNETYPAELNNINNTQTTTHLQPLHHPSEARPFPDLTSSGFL
# Summary of the method: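 24 h compound exposure, 37C, HepG2-derived HG2L7.5c1 cells with DRE-responsive luciferase. Readouts: fluorescence viability, then luminescence at room temperature after 30 min.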
# [3] = qHTS assay to identify small molecule that activate the aryl hydrocarbon receptor (AhR) signaling pathway - cell viability counter screen (AID 743086); also: nearly all actives have a fitted effect of over 45% in size; also: potency is read from the fitted curve at half-maximal effect
# Summary of the method: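 HepG2-AhR-luc (HG2L7.5c1) cells, 4000/well, were preincubated 5 h at 37C, exposed to compound in qHTS format for 24 hr at 37C, then given CellTiter-Fluor for 30 min; viability was read as fluorescence in the reporter wells.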
# [4] = qHTS assay to identify small molecule antagonists of the peroxisome proliferator-activated receptor gamma (PPARg) signaling pathway - cell viability counter screen (AID 743194); also: nearly all actives have a fitted effect of over 55% in size; also: potency is read from the fitted curve at half-maximal effect
# Summary of the method: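 PPARg-UAS-bla HEK293H cells were plated, rested 5 h at 37 C, then treated with compounds plus rosiglitazone (50 nM final) for 17 h at 37 C; viability was then read by CellTiter-Glo luminescence after 30 min at room temperature.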
# [5] = qHTS assay for small molecule agonists of the antioxidant response element (ARE) signaling pathway - cell viability counter screen (AID 743203; calls by dose curve; also: nearly all actives have a fitted effect of over 55% in size; also: potency is read from the fitted curve at half-maximal effect)
# Summary of the method: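 ARE-bla HepG2 cells were plated, rested 5 h at 37C/5% CO2, then exposed to compounds in DMSO for 16 h. Viability was read as CellTiter-Glo luminescence after 30 min at room temperature, in the same wells as the ARE screen.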
# [6] = qHTS assay for small molecule activators of the heat shock response signaling pathway - cell viability counter screen (AID 743209); also: nearly all actives have a fitted effect of over 50% in size; also: potency is read from the fitted curve at half-maximal effect
# Summary of the method: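 HSE-bla HeLa cells plated overnight, then exposed to Tox21 compounds (23 nL in DMSO) for 5 h at 37 C. After the bla reporter read, CellTiter-Glo was added in the same wells and luminescence read after 30 min at room temperature.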
# [7] = qHTS assay for small molecule activators of the heat shock response signaling pathway (AID 743210; active = well fitted activation curve with a large enough effect in the signal ratio in the repeat runs, with a control signal flat, not every such curve was filed as active; the % refers to the signal ratio; also: potency is read from the fitted curve at half-maximal effect; as to activation: series mostly up to about 63 µM)
# Summary of the method: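 HSE-bla HeLa cells (beta-lactamase reporter under heat shock response elements) were exposed to compounds for 5 h at 37 C, then loaded with LiveBLAzer B/G FRET substrate for 2.5 h at room temperature before fluorescence reading.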
# [8] = qHTS assay to identify small molecule agonists of the peroxisome proliferator-activated receptor delta (PPARd) signaling pathway - cell viability counter screen (AID 743211); also: nearly all actives have a fitted effect of over 55% in size; also: potency is read from the fitted curve at half-maximal effect
# Summary of the method: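 Luminescent ATP viability assay (CellTiter-Glo, 30 min RT) in UAS-bla HEK293H cells carrying the PPAR delta reporter construct, 3000 cells/well, after a 17 h compound treatment at 37 C.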
# [9] = target: Peroxisome proliferator-activated receptor delta (Homo sapiens) (UniProt Q03181); test: qHTS assay to identify small molecule agonists of the peroxisome proliferator-activated receptor delta (PPARd) signaling pathway (AID 743212; calls by dose curve)
# Chain of Peroxisome proliferator-activated receptor delta (Homo sapiens) (Q03181 whole entry, looked up): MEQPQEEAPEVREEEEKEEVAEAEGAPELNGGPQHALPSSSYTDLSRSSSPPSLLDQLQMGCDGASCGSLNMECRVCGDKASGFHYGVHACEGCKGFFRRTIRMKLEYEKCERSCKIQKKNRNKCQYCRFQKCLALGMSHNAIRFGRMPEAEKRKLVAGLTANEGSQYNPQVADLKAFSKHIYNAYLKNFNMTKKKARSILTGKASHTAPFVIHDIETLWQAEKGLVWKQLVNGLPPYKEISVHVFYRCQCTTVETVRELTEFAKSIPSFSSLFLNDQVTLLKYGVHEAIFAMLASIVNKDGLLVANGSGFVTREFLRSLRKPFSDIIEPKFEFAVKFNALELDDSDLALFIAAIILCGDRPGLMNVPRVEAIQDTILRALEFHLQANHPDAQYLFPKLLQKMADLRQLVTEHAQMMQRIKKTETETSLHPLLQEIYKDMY
# Summary of the method: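 GeneBLAzer PPARd UAS-bla HEK293H cells (beta-lactamase reporter under UAS control), plated and rested 5 h at 37 C, then exposed to compounds in DMSO at 37 C; LiveBLAzer B/G FRET substrate added, 2 h room temperature, fluorescence read.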
# [10] = target: Bile acid receptor (Homo sapiens) (UniProt Q96RI1); test: qHTS assay to identify small molecule agonists of the farnesoid-X-receptor (FXR) signaling pathway (AID 743220; active = well fitted activation curve with a large enough effect in the signal ratio in the repeat runs, not every such curve was filed as active; the % refers to the signal ratio)
# Chain of Bile acid receptor (Homo sapiens) (Q96RI1 whole entry, looked up): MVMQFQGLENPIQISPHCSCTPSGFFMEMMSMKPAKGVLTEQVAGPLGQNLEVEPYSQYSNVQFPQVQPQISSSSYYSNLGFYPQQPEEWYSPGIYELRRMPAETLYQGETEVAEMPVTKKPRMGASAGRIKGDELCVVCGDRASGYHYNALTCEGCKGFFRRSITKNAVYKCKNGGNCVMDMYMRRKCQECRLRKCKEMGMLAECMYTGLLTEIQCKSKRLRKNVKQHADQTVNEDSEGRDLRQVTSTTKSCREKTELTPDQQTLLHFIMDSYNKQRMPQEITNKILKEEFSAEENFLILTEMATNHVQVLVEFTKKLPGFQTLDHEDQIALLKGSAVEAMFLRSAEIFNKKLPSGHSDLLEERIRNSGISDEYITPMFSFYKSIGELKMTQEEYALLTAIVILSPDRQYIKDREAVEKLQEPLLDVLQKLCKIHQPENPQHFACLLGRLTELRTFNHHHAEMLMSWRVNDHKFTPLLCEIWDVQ
# Summary of the method: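 Beta-lactamase reporter under UAS control in GeneBLAzer FXR HEK 293T cells (5000/well) measured with LiveBLAzer FRET substrate after 2 h at room temperature. Compound exposure lasted 16 h at 37C.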
# [11] = qHTS assay to identify small molecule antagonists of the farnesoid-X-receptor (FXR) signaling pathway - cell viability counter screen (AID 743221; active = well fitted cell-killing curve with a large enough effect in the repeat runs, not every such curve was filed as active; also: nearly all actives have a fitted effect of over 50% in size; also: potency is read from the fitted curve at half-maximal effect)
# Summary of the method: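 In GeneBLAzer FXR-UAS-bla HEK 293T cells stimulated with 50 uM chenodeoxycholic acid (final), compounds acted for 16 h at 37 C. Viability was assessed afterwards by CellTiter-Glo luminescence.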
# [12] = qHTS assay to identify small molecule antagonists of the peroxisome proliferator-activated receptor delta (PPARd) signaling pathway - cell viability counter screen (AID 743213); also: nearly all actives have a fitted effect of over 50% in size; also: potency is read from the fitted curve at half-maximal effect
# Summary of the method: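 Cytotoxicity counter screen: CellTiter-Glo luminescence read 30 min after addition, in the same wells as the reporter assay. There, PPARd UAS-bla HEK293H cells (3000/well) were treated 17 h at 37 C with compound and 300 nM L165041.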
# [13] = qHTS assay to identify small molecule agonists of the farnesoid-X-receptor (FXR) signaling pathway - cell viability counter screen (AID 743218); also: nearly all actives have a fitted effect of over 45% in size; also: potency is read from the fitted curve at half-maximal effect
# Summary of the method: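 FXR-UAS-bla HEK 293T cells exposed to compounds for 16 h at 37C. Cytotoxicity read in the same wells by CellTiter-Glo luminescence after 30 min at room temperature, following the beta-lactamase FRET read.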
# [14] = qHTS assay for small molecule agonists of the antioxidant response element (ARE) signaling pathway (AID 743202; active = well fitted activation curve with a large enough effect in the signal ratio in the repeat runs, not every such curve was filed as active; the % refers to the signal ratio)
# Summary of the method: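 Read-out: LiveBLAzer B/G FRET substrate fluorescence after 2 h at room temperature, following 16 h compound treatment at 37 C of HepG2 cells carrying an ARE-driven beta-lactamase reporter.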
# [15] = target: Peroxisome proliferator-activated receptor gamma (Homo sapiens) (UniProt P37231); test: qHTS assay to identify small molecule antagonists of the peroxisome proliferator-activated receptor gamma (PPARg) signaling pathway (AID 743191; calls by dose curve; also: series mostly up to about 63 µM; nearly all actives have a fitted effect of over 30% in size)
# Chain of Peroxisome proliferator-activated receptor gamma (Homo sapiens) (P37231 whole entry, looked up): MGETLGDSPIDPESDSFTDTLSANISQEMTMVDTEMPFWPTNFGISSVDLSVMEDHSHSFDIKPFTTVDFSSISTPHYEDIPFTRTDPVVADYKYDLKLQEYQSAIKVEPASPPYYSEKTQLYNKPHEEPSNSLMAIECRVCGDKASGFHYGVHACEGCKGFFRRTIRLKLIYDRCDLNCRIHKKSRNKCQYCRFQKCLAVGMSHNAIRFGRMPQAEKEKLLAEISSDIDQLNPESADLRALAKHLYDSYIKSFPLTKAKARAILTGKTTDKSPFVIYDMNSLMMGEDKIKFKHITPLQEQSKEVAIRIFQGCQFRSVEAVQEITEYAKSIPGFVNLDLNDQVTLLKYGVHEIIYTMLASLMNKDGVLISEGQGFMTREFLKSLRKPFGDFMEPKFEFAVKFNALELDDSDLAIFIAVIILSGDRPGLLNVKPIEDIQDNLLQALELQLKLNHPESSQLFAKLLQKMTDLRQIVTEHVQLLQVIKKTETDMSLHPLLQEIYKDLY
# Summary of the method: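 GeneBLAzer PPARg UAS-bla HEK293H cells carrying a UAS-driven beta-lactamase reporter were plated at 3000 cells/well, preincubated 5 h at 37C, then given compound for 17 h at 37C; LiveBLAzer B/G FRET substrate was read after 1 h at room temperature.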
# [16] = target: Vitamin D3 receptor (Homo sapiens) (UniProt P11473); test: qHTS assay to identify small molecule antagonists of the vitamin D receptor (VDR) signaling pathway (AID 743223; active = well fitted inhibition curve with a large enough effect in the signal ratio in the repeat runs, not every such curve was filed as active; the % refers to the signal ratio; also: potency is read from the fitted curve at half-maximal effect)
# Chain of Vitamin D3 receptor (Homo sapiens) (P11473 whole entry, looked up): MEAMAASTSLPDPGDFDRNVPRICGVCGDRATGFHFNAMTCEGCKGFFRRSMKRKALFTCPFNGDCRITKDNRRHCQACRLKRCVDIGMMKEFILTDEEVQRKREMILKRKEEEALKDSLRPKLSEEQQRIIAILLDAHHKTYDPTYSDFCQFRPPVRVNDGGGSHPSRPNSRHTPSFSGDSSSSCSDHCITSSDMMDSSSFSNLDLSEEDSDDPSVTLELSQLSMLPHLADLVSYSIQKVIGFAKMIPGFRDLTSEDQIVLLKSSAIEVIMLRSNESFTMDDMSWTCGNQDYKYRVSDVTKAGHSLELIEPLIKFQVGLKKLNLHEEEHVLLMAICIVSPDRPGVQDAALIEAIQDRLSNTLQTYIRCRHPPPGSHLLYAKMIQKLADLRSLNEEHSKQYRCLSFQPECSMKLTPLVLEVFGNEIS
# Summary of the method: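 Agonist 1alpha,25-dihydroxyvitamin D3 (3 nM in well) was added with each compound to VDR-bla cells preincubated 4 h. Cells stood 16 h at 37C, then FRET substrate 2 h at room temperature; fluorescence intensity recorded.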
# [17] = target: Vitamin D3 receptor (Homo sapiens) (UniProt P11473); test: qHTS assay to identify small molecule agonists of the vitamin D receptor (VDR) signaling pathway (AID 743222; calls by dose curve)
# Summary of the method: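 VDR-bla cells plated 4 h at 37 C, then exposed to compounds for 16 h at 37 C. Beta-lactamase reporter activity measured by fluorescence after 2 h room-temperature loading with LiveBLAzer B/G FRET substrate.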
# [18] = target: Peroxisome proliferator-activated receptor delta (Homo sapiens) (UniProt Q03181); test: qHTS assay to identify small molecule antagonists of the peroxisome proliferator-activated receptor delta (PPARd) signaling pathway (AID 743215; active = well fitted inhibition curve with a large enough effect in the signal ratio in the repeat runs, not every such curve was filed as active; the % refers to the signal ratio;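 also: cells stimulated with agonist L165041 at 300 nM final during compound exposure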; also: potency is read from the fitted curve at half-maximal effect)
# Summary of the method: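 PPARd-bla HEK293H cells (UAS-bla reporter) preincubated 5 h, then given compound plus 300 nM final L165041 agonist for 17 h at 37 C. Beta-lactamase activity read by LiveBLAzer B/G FRET substrate fluorescence after 2 h at room temperature.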
# [19] = target: Bile acid receptor (Homo sapiens) (UniProt Q96RI1); test: qHTS assay to identify small molecule antagonists of the farnesoid-X-receptor (FXR) signaling pathway (AID 743217; active = well fitted inhibition curve with a large enough effect in the signal ratio in the repeat runs, not every such curve was filed as active; the % refers to the signal ratio; also: potency is read from the fitted curve at half-maximal effect)
# Summary of the method: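 FXR-UAS-bla HEK 293T cells (beta-lactamase reporter) given compound plus chenodeoxycholic acid (50 uM final), 16 h at 37C. LiveBLAzer B/G FRET substrate added for 2 h at room temperature; fluorescence read.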
Compound,Potency [1],Potency [2],Potency [3],Potency [4],Potency [5],Potency [6],Potency [7],Potency [8],outcome [9],Potency [10],Potency [11],Potency [12],Potency [13],Potency [14],Potency [15],Potency [16],Potency [17],Potency [18],Potency [19]
CC(=O)Oc1ccc(C2(c3ccc(OC(C)=O)cc3)Oc3ccccc3NC2=O)cc1,inactive,inactive,inactive,inactive,inactive,inactive,inactive,inactive,inactive,inactive,inactive,,,,,,,,
CCC(C)c1cc([N+](=O)[O-])cc([N+](=O)[O-])c1OC(=O)OC(C)C (stereo not drawn),54.5 µM (active),inactive,43.3 µM (active),49 µM (active),24.3 µM (active),21.9 µM (active),,,,,,,,,,,,,
CCN=C1C=CC(=C(c2ccc(N(CC)CC)cc2)c2ccc(N(CC)CC)cc2)c2ccccc21,9.63 µM (active),inactive,24.2 µM (active),0.154 µM (active),5.42 µM (active),21.7 µM (active),,3.87 µM (active),,,13.7 µM (active),12.2 µM (active),6.88 µM (active),,,,,,
CCCSS/C(CCO)=C(\C)N(C=O)Cc1cnc(C)nc1N,inactive,inactive,inactive,inactive,inactive,inactive,,inactive,,,inactive,inactive,inactive,inactive,,,,,
COC(=O)CC(C)CCC=C(C)C (stereo not drawn),inactive,inactive,inactive,inactive,inactive,,,inactive,inactive,,inactive,,inactive,,inactive,inactive,,,
CCOC(=O)[C@@](C)(N)Cc1ccc(O)c(O)c1,inactive,inactive,inactive,inactive,inactive,inactive,inactive,inactive,inactive,inactive,inactive,inactive,inactive,,inactive,inactive,inactive,,
CC(C)(C)CC(C)(C)c1ccccc1O,48.8 µM (active),inactive,inactive,43.9 µM (active),61.4 µM (active),55.2 µM (active),,43.9 µM (active),inactive,,43.9 µM (active),,,,,43.9 µM (active),,,
CN(Cc1cc(Br)cc(Br)c1N)C1CCCCC1,inactive,inactive,inactive,inactive,inactive,,,,inactive,inactive,inactive,,,,inactive,,,inactive,
Cc1occc1SSc1ccoc1C,43.3 µM (active),inactive,inactive,inactive,inactive,,23.6 µM (active),,inactive,,inactive,inactive,inactive,,inactive,inactive,,,
Clc1ccccc1CN1CCc2sccc2C1,inactive,inactive,inactive,inactive,,inactive,,,,,inactive,inactive,inactive,,,,,,
NC(=O)c1nc(-c2cccc(-c3cc(F)ccc3OCC(F)(F)C(F)(F)F)c2)n[nH]1,43.3 µM (active),inactive,,,,,,49 µM (active),,inactive,,,,,,,,54.9 µM (active),
CC(=O)Nc1ccc(O)cc1,inactive,inactive,inactive,inactive,,inactive,,inactive,,,inactive,inactive,inactive,,,,,,
Cc1cccc(C)c1NC(=O)CN1CCN(CCCC(c2ccc(F)cc2)c2ccc(F)cc2)CC1,inactive,inactive,11.4 µM (active),26.6 µM (active),,,,18.8 µM (active),,inactive,29.8 µM (active),,26.6 µM (active),,,,,,
CCCCCCCC/C=C\CCCCCCCC(=O)NCc1ccc(O)c(OC)c1,inactive,inactive,inactive,inactive,,,,23.7 µM (active),inactive,inactive,,18.8 µM (active),29.8 µM (active),,,26.8 µM (active),,,29.8 µM (active)
CN(C)CCCN1c2ccccc2CCc2ccccc21,inactive,inactive,,inactive,,inactive,,30.9 µM (active),,,inactive,24.5 µM (active) and 26.6 µM (active),19.5 µM (active) and inactive,,,,,,
C=C(c1ccc(C(=O)O)cc1)c1cc2c(cc1C)C(C)(C)CCC2(C)C,inactive,inactive,inactive,19.5 µM (active),13.7 µM (active),11 µM (active) and 21.1 µM (active),,61.6 µM (active),,,inactive,,24.5 µM (active),,,,inactive,,
Cc1nc(Nc2ncc(C(=O)Nc3c(C)cccc3Cl)s2)cc(N2CCN(CCO)CC2)n1,inactive,1.19 µM (active),9.44 µM (active),inactive,,inactive,inactive,,inactive,inactive,,,,,,,,0.473 µM (active),
CN(C)c1ccc(N=Nc2ccccc2C(=O)O)cc1,24.3 µM (active),54.5 µM (active),,,61.1 µM (active),,,,inactive,,inactive,,,,inactive,,,,
S=P(N1CC1)(N1CC1)N1CC1,inactive,inactive,inactive,,,,,inactive,inactive,inactive,inactive,,,,,,,,
CC(C)(C)C1=CC(=O)C=C(C(C)(C)C)C1=O,34.4 µM (active),inactive,inactive,24.6 µM (active),54.5 µM (active),43.7 µM (active),,,,,inactive,inactive,,,,inactive,inactive,,
CCCCCCCCCCCCCOP(=O)(O)O,inactive,inactive,inactive,43.6 µM (active),43.3 µM (active),34.7 µM (active),,,inactive,,inactive,,inactive,,,,inactive,inactive,
C=CC(=O)OCCOCC(CC)(COCCOC(=O)C=C)COCCOC(=O)C=C,2.84 µM (active),inactive,71.4 µM (active),,inactive,18.1 µM (active),,51 µM (active),,,51 µM (active),,51 µM (active),,,,,,
SCCCCCCCCS,inactive,inactive,inactive,inactive,43.3 µM (active),,,inactive,inactive,inactive,inactive,inactive,inactive,,,inactive,,inactive,
Oc1ccc(-c2ccc(O)cc2)cc1,inactive,inactive,inactive,inactive,,inactive,inactive,inactive,,,inactive,,,,,inactive,inactive,,
CCCC(CC)CCCCCCCN (stereo not drawn),inactive,inactive,inactive,,,inactive,,inactive,inactive,,,inactive,inactive,inactive,,inactive,,inactive,
CCCCOC(=O)C(C)CC (stereo not drawn),inactive,inactive,,inactive,inactive,,,,,,,,inactive,inactive,,inactive,,,
CCCCN(CCCC)CCC(O)c1cc2c(Cl)cc(Cl)cc2c2cc(C(F)(F)F)ccc12 (stereo not drawn),inactive,inactive,inactive,,inactive,inactive,inactive,33.5 µM (active),inactive,inactive,,,29.8 µM (active),,,inactive,,inactive,
C=CC(=O)OCC(O)COc1ccccc1 (stereo not drawn),61.1 µM (active),inactive,inactive,,,4.9 µM (active),,49 µM (active),inactive,,inactive,,34.7 µM (active),,,,,,
